Bioassay records deposited in PubChem BioAssay by National Center for Advancing Translational Sciences (NCATS).
This is one part of a sample in which hits are shown more often than they occur.
AMA1 RON2 block: qHTS for Inhibitors of AMA1-RON; Towards Development of Antimalarial Drug Lead: Primary Screen. Plasmodium falciparum AMA1 (3D7) - RON2 peptide interaction. AlphaScreen AMA1-biotinylated RON2 peptide binding. Potency, µM (top dose mostly 58.2 µM), inactives show at the highest dose activity change, negative = inhibition, usual class: inhibitors. 360,000 compounds, 0.2% hits. AID 720542, 2013; active = well fitted inhibition curve with a large enough effect; inconclusive = small, poorly fitted or top-dose-only effect; inactive = no such curve, though single readings can be large or run the other way;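 also: potency is read from the fitted curve at half-maximal effect; 0% = vehicle wells and -100% = peptide control; nearly all actives have a fitted effect of over 45% in size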
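AMA1 (3D7) with his tag at 25 nM final met compounds first, then biotinylated RON2 peptide at 25 nM; detection used donor plus acceptor beads, 10 µg/mL apiece, read by AlphaScreen after 30 min at room temperature.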
Shiga toxin inh: A qHTS for Small Molecule Inhibitors of Shiga Toxin; Vero cells, Shiga toxin protein synthesis inhibition reporter; inhibition, % at 38.7 µM; 290,000 compounds, 9.2% hits; in the data active = inhibition mostly above about 28%, no sharp cut-off; inactive = mostly below about 43%; also: 0% is about no effect
Lassa entry inh: qHTS for Inhibitors of binding or entry into cells for Lassa Virus. 300,000 compounds, 1.2% hits. Lassa virus pseudotype entry inhibition, cell reporter. Potency, µM (series often up to 37.9 µM), inactives show at the highest dose activity change, negative = inhibition, hits mostly inhibitors; calls by dose curve; tested in HEK293 cells; also: potency is read from the fitted curve at half-maximal effect; % is scaled to controls: 0 for no effect and ±100 for the full control effect; nearly all actives have a fitted effect of over 50% in size
Marburg entry inh: qHTS for inhibitors of binding or entry into cells for Marburg Virus | Marburg virus pseudotyped entry inhibition, cell reporter | Potency, µM (series often up to 37.8 µM), for the others: at the top dose activity change, negative = inhibition, actives largely listed as inhibitors | 300,000 compounds, 1.8% hits | AID 540276, 2011; calls by dose curve; tested in HEK293 cells; also: potency is read from the fitted curve at half-maximal effect; % is scaled to controls: 0 for no effect and ±100 for the full control effect
CHX counter: Cycloheximide Counterscreen for Small Molecule Inhibitors of Shiga Toxin. 300,000 compounds, 12% hits. AID 2314, 2010. cell reporter, cycloheximide protein synthesis inhibition counterscreen. max response, %; in the data active = max response mostly above about 13%, no sharp cut-off; inactive = mostly below about 14%; also: read at 38.3 µM for the half of the compounds with a filed dose; 0% is about no effect
* marks the source's active call; other numbers are inactive results; [ ] = another dose, or the depositor's remark.

For CC(=O)Nc1cccc(Oc2nc(-c3ccccn3)nc3ccccc23)c1 the results were AMA1 RON2 block 33%, Shiga toxin inh 36, Lassa entry inh 3%, Marburg entry inh inconclusive and CHX counter 15*.
`CC(=O)Nc1ccc(NC(=O)CN2CCN(c3ccccn3)CC2)cc1` gave AMA1 RON2 block 16%, Shiga toxin inh -3, Lassa entry inh -7%, Marburg entry inh 8% and CHX counter -4.
`CC(C)NC(=S)N/N=C/c1ccc2c(c1)OCCO2` gave AMA1 RON2 block 14%, Shiga toxin inh 53*, Lassa entry inh 2%, Marburg entry inh inconclusive and CHX counter 49*.
Screening COC(=O)c1ccc(CSc2nnc3c(n2)[nH]c2ccccc23)cc1 returned AMA1 RON2 block -1%, Shiga toxin inh 10, Lassa entry inh -2%, Marburg entry inh 8%[46.1 µM] and CHX counter 12.
`C[C@@H]1CN([C@@H](C)CO)C(=O)c2cc(Br)cnc2O[C@H]1CN(C)C(=O)Nc1ccccc1` gave AMA1 RON2 block -6%.
Cc1ccccc1OCCCSc1nc2ccccc2[nH]1 was read as AMA1 RON2 block 14%, Shiga toxin inh 27*, Lassa entry inh inconclusive, Marburg entry inh inconclusive and CHX counter 19*.
CC1=NC(=O)C(N=Nc2ccccc2C(=O)O)N1c1ccccc1 (stereo not given) was read as AMA1 RON2 block 48%, Shiga toxin inh 8, Lassa entry inh -24%, Marburg entry inh 4%[46.1 µM] and CHX counter -1.
CCCc1noc(-c2cccc([N+](=O)[O-])c2)n1 was read as AMA1 RON2 block -13%, Shiga toxin inh 63, Lassa entry inh 11%, Marburg entry inh -2% and CHX counter 22.
`CCS(=O)(=O)N1CCN(c2cnn(-c3ccccc3)c(=O)c2Cl)CC1` gave AMA1 RON2 block 0%, Shiga toxin inh 4, Lassa entry inh 13%, Marburg entry inh 20%[46.1 µM] and CHX counter -3.
CCc1nnc(NC(=O)C2CCCN(S(=O)(=O)c3ccc(OC)cc3)C2)s1 (stereo not given) was read as AMA1 RON2 block -23%, Shiga toxin inh 72*, Lassa entry inh -19%, Marburg entry inh -23%[14.2 µM] and CHX counter 38*.
COc1ccc(-c2csc(NC3=NCCCCC3)n2)cc1 was read as AMA1 RON2 block -2%, Shiga toxin inh 108*, Lassa entry inh inconclusive, Marburg entry inh inconclusive and CHX counter 33*.
`CC(C)(O)C#Cc1ccc(C(=O)NCc2cccs2)s1` gave AMA1 RON2 block 0%, Shiga toxin inh 33, Lassa entry inh 16%, Marburg entry inh 20% and CHX counter 26*.
For O=C(Nc1ccccc1C(=O)N1CCCCC1)c1nsc2ccccc12 the results were Lassa entry inh 5%[46.1 µM].
For CCCN(CCC)Cc1cc(=O)oc2cc(C)c(C)cc12 the results were AMA1 RON2 block -1% and Marburg entry inh inconclusive.
Screening CN(CCCCCCCCCCN(C)C(=O)Oc1cccc([N+](C)(C)C)c1)C(=O)Oc1cccc([N+](C)(C)C)c1 returned AMA1 RON2 block -19%.
Screening Cc1ccc(S(=O)(=O)NCC(c2ccc3c(c2)OCO3)N2CCN(c3ccccc3)CC2)cc1 (stereo not given) returned AMA1 RON2 block -2%, Lassa entry inh inconclusive and Marburg entry inh inconclusive.
C#CCNCCS(=O)(=O)N(Cc1ccc(Br)cc1)[C@@H](C)C(=O)O was read as AMA1 RON2 block 6%.
COc1ccc(-c2cc(-c3ccccc3)nc3c2COc2ccc(F)cc2-3)cc1 was read as Lassa entry inh 11%[46.1 µM] and Marburg entry inh -18%[46.1 µM].
Screening CCOc1ccc(-c2csc(NC(=O)c3ccco3)n2)cc1 returned AMA1 RON2 block -16%, Shiga toxin inh 98 and CHX counter 39*.
For CC(C)NC(=O)C1CCN(C2CCN(Cc3cn[nH]c3-c3ccccc3)CC2)CC1 the results were AMA1 RON2 block -2%, Shiga toxin inh -2, Lassa entry inh -11%[46.1 µM], Marburg entry inh -3%[46.1 µM] and CHX counter -3.
`Cc1nnc(Oc2ccccc2F)c2ccccc12` gave AMA1 RON2 block -25%, Shiga toxin inh 106*, Lassa entry inh 7%, Marburg entry inh 21% and CHX counter 33*.
For CC1=NN(c2nc(-c3ccc(C)cc3)cs2)C(=O)C1N=Nc1ccc2ccccc2c1 (stereo not given) the results were AMA1 RON2 block -18%, Shiga toxin inh 72, Lassa entry inh 3%, Marburg entry inh 23% and CHX counter 18*.
COc1cc(Nc2nc3ccccc3c3nnc(C)n23)cc(OC)c1 was read as Lassa entry inh -5%[46.1 µM].
`CSc1nsc(SCC(=O)Nc2ccc(Br)cn2)n1` gave AMA1 RON2 block 1%, Shiga toxin inh 78*, Lassa entry inh 18%, Marburg entry inh inconclusive and CHX counter 28*.
Cn1c(-c2ccc(F)cc2)cnc1NCc1ccc(F)cc1 was read as AMA1 RON2 block -3%, Shiga toxin inh 28, Lassa entry inh -2%, Marburg entry inh 1% and CHX counter 6.
`O=C(O)COc1ccc(/C=C/c2ccc3cccc([N+](=O)[O-])c3n2)cc1` gave AMA1 RON2 block 1%, Shiga toxin inh 13, Lassa entry inh -6%, Marburg entry inh -9% and CHX counter -2.
Screening Cc1ccc2cccnc2c1NC(=S)NC(=O)c1ccccc1 returned AMA1 RON2 block 41%, Shiga toxin inh 70*, Lassa entry inh 17%, Marburg entry inh -8% and CHX counter 26*.
For Cc1ccc(NC(=O)c2nc(S(C)(=O)=O)ncc2N(Cc2ccco2)Cc2ccco2)cc1C the results were Lassa entry inh 0%[46.1 µM] and Marburg entry inh inconclusive.
Screening CCOc1ccc(-c2csc(-c3c(N)c(C(=O)c4ccc5c(c4)OCO5)n4ccccc34)n2)cc1 returned Lassa entry inh 9%[46.1 µM] and Marburg entry inh 1%[46.1 µM].
`Fc1ccccc1OCCCCSc1ncccn1` gave AMA1 RON2 block 21%, Shiga toxin inh 22, Lassa entry inh 13%, Marburg entry inh -6% and CHX counter 27*.
For O=C(N/N=C\c1ccccc1F)c1ccc(-c2ccccc2)cc1 the results were AMA1 RON2 block 6%, Shiga toxin inh 28, Lassa entry inh -1%[46.1 µM], Marburg entry inh 25%[46.1 µM] and CHX counter 36*.
Screening COC(=O)CCC(=O)Nc1sc2c(c1C#N)CCCC2 returned AMA1 RON2 block -3%, Shiga toxin inh -8, Lassa entry inh -7%, Marburg entry inh 14% and CHX counter 22.
Screening Cc1oc2c(c1C(=O)c1ccccc1)C(=O)C(=O)c1ccccc1-2 returned AMA1 RON2 block inconclusive, Shiga toxin inh -5, Lassa entry inh 10µM*, Marburg entry inh inconclusive and CHX counter 11.
O=[N+]([O-])c1ccc(Oc2cnc3ccccc3n2)cc1 was read as AMA1 RON2 block 3%, Shiga toxin inh 84, Lassa entry inh 4%, Marburg entry inh -2%[46.1 µM] and CHX counter 30.
CCCCCCCCCCCCCCCC[n+]1ccc(/C=N/O)cc1 was read as AMA1 RON2 block -8%, Shiga toxin inh -10, Lassa entry inh 6.5µM*, Marburg entry inh 4.5µM* and CHX counter -2.
